High-throughput results as filed in PubChem.
The list is not random: actives were taken first. Their share in the collection is about 2.3%.
AmpC inh detg – AmpC beta-lactamase inhibition with detergent present. P00811. AmpC hydrolysis of nitrocefin, absorbance 480 nm, 0.01% Triton. Potency, µM (series often up to 114 µM), for the others: at the top dose activity change, negative = inhibition, usual class: inhibitors. actives 0.041% (n = 370,000);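 note: 0% = no-compound wells and -100% = no-enzyme wells; nearly all actives have a fitted effect of over 25% in size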
Target sequence (P00811 whole entry, looked up): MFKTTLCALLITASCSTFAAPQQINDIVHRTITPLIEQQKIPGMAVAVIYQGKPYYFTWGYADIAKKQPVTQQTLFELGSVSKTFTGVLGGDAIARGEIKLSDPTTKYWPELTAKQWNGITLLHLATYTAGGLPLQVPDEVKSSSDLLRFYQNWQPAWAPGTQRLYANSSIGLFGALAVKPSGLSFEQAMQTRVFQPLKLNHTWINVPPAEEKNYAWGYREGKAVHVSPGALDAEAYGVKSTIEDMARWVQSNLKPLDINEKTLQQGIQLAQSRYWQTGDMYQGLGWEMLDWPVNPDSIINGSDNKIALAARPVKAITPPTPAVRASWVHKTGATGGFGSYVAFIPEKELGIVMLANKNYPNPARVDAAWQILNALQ
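AmpC (5.3 nM in the dispensed reagent) in 20 mM phosphate pH 7.0 with 0.01% (detergent screen) or 0.0001% Triton X-100 was preincubated with compounds for 15 min at room temperature. Nitrocefin was then added from an 800 uM solution, and hydrolysis was followed at 480 nm.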
AmpC inh no detg – AmpC beta-lactamase inhibition without detergent; Potency, µM (series often up to 57.1 µM), without a hit: at the top dose activity change, negative = inhibition, actives largely listed as inhibitors; P00811; AmpC nitrocefin hydrolysis, absorbance 480 nm, 0.0001% Triton; actives 0.52% (n = 330,000); AID 485341;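 note: plate controls were no compound for no effect and no enzyme for full effect; nearly all actives have a fitted effect of over 20% in size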
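AmpC (5.3 nM in the dispensed reagent) in 20 mM phosphate pH 7.0 with 0.01% (detergent screen) or 0.0001% Triton X-100 was preincubated with compounds for 15 min at room temperature. Nitrocefin was then added from an 800 uM solution, and hydrolysis was followed at 480 nm.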
AMA1 RON2 block – disrupts binding of P. falciparum AMA1 to RON2. AlphaScreen AMA1-biotinylated RON2 peptide binding. actives 0.2% (n = 360,000). Potency, µM (highest dose often 58.2 µM), without a hit: top-dose activity change, negative = inhibition, usual class: inhibitors;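 note: 0% = vehicle wells and -100% = peptide control; nearly all actives have a fitted effect of over 45% in size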
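AMA1 (3D7) with his tag at 25 nM final met compounds first, then biotinylated RON2 peptide at 25 nM; detection used donor plus acceptor beads, 10 µg/mL apiece, read by AlphaScreen after 30 min at room temperature.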
MARV entry inh – inhibitors of Marburg virus binding or cell entry | Potency, µM (titrated, usually from 37.8 µM), for inactives: at the highest dose activity change, negative = inhibition, hits mostly inhibitors | Marburg virus pseudotyped entry inhibition, cell reporter | actives 1.8% (n = 300,000); calls by dose curve; tested in HEK293 cells
Lassa entry inh – Lassa virus entry inhibition | Lassa virus pseudotype entry inhibition, cell reporter | actives 1.2% (n = 300,000) | Potency, µM (titrated, usually from 37.9 µM), for the others: top-dose activity change, negative = inhibition, hits mostly inhibitors; calls by dose curve; tested in HEK293 cells; note: nearly all actives have a fitted effect of over 50% in size
* = called active by the depositor; [ ] = another dose, or the depositor's remark. Unless noted, calls come from the whole dose curve; as a rule, active = well fitted curve in the direction sought with a large enough effect; inconclusive = small, poorly fitted or top-dose-only effect, or another doubt; inactive = no such curve, though single readings can be large; an effect the other way counts as inactive or inconclusive. Unless noted, % is set by controls: 0 for no effect and ±100 for the full control effect; potency is the fitted concentration of half-maximal effect.

Results for O=C(Nc1ccc2c(c1)OCCO2)c1ccccc1 ?
AmpC inh detg: 5.6%; AmpC inh no detg: -15.6%; AMA1 RON2 block: -1.3%; MARV entry inh: inconclusive; Lassa entry inh: inconclusive

What do the screens show for `CCCCOc1ccc(NC(=O)CN2CCN(C(=O)OCC)CC2)cc1`?
AmpC inh detg: -11.1%; AmpC inh no detg: 93.2%; AMA1 RON2 block: -23.7%; MARV entry inh: 0.1%; Lassa entry inh: 3.55µM*

How did O=C(Nc1nc2c(F)cc(F)cc2s1)c1ccccn1 do in these assays?
AmpC inh detg: -12.3%; AmpC inh no detg: -29.5%[11.4 µM]; AMA1 RON2 block: 55.6%; MARV entry inh: inconclusive; Lassa entry inh: 7.08µM*

Results for CCOC(=O)c1ccc(N2C(=O)c3n[nH]c(-c4cccs4)c3C2c2ccc(OCC)cc2)cc1 (configuration not stated) ?
AmpC inh detg: 3.4%; MARV entry inh: 12.6µM*; Lassa entry inh: inconclusive

Results for CCn1cc(C(=O)NCCc2ccc(OC)c(OC)c2)c(=O)c2cc(S(=O)(=O)N(C)C3CCCCC3)ccc21 ?
AmpC inh detg: 1.8%; MARV entry inh: 11.2µM*; Lassa entry inh: inconclusive

Results for O=C(COc1ccc(CO)cc1Cl)Nc1ccc(F)cc1 ?
AmpC inh detg: -2.2%; AmpC inh no detg: -2.6%; AMA1 RON2 block: 39.3%; MARV entry inh: 6.51µM*; Lassa entry inh: inconclusive

What do the screens show for `Cc1ccc2oc(C(=O)N(Cc3cccc(F)c3)C3CCS(=O)(=O)C3)c(C)c2c1` (configuration not stated)?
AmpC inh detg: 16.2%; MARV entry inh: -29.8%[46.1 µM]; Lassa entry inh: -21.1%[46.1 µM]

How did CCCCCCC(=O)Cc1cc(OC)c(OC)cc1C=C(C(C)=O)C(=O)OC do in these assays?
MARV entry inh: -10.7%[14.2 µM]

Results for NC(N)=NC(=O)c1nc(Cl)c(N)nc1N ?
AmpC inh detg: -8.0%; AmpC inh no detg: 227.7%; AMA1 RON2 block: 28.2%; MARV entry inh: -15.9%; Lassa entry inh: 5.4%

Results for O=C1S/C(=C\C=C\c2ccco2)C(=O)N1c1ccccc1 ?
AmpC inh detg: -11.8%; AmpC inh no detg: -43.1%; AMA1 RON2 block: inconclusive; MARV entry inh: inconclusive; Lassa entry inh: inconclusive

How did O=C(N/N=C/c1ccc(OC(F)F)cc1OC(F)F)NC1CCCCC1 do in these assays?
AmpC inh detg: 3.4%; AmpC inh no detg: 13.4%; AMA1 RON2 block: 4.7%; MARV entry inh: 1.6%[46.1 µM]; Lassa entry inh: 11.2µM*

What do the screens show for `COc1ccc(NC(=O)COc2cccc3c2OC(C)(C)C3)cc1OC`?
AmpC inh detg: 1.5%; AmpC inh no detg: 33.0%; AMA1 RON2 block: -5.1%

How did CCCCCCCCCCCCCCCCCC(=O)O[C@H](CC(=O)O)C[N+](C)(C)C do in these assays?
MARV entry inh: 18.2%

Results for COc1cc(C2CC(=O)Oc3c(C(CCN4CCCC(C)C4)c4ccc(N(C)C)cc4)c(OC)cc(OC)c32)cc(OC)c1OC (configuration not stated) ?
AmpC inh detg: -3.4%; AmpC inh no detg: 219.6%; AMA1 RON2 block: -26.6%

Results for Cc1ccc(CNC(=O)[C@H](C)[C@H]2C[C@]2(C)[C@H](NC(=O)OCc2ccccc2)c2ccccc2)o1 ?
AmpC inh detg: inconclusive; AmpC inh no detg: 26.4%; AMA1 RON2 block: 10.3%; MARV entry inh: 10.3µM*; Lassa entry inh: -20.2%

How did Cc1ccccc1NC(=O)c1nnn(-c2ccc3c(c2)OCCO3)c1N do in these assays?
AmpC inh detg: -9.9%; AmpC inh no detg: -14.4%; AMA1 RON2 block: 3.9%; MARV entry inh: inconclusive; Lassa entry inh: inconclusive

How did Cc1cccc(C)c1Nc1oc(-c2ccccc2)nc1C(C)(C)C do in these assays?
MARV entry inh: 1.6%[14.2 µM]

How did OC(CNCC(c1ccc(Cl)cc1Cl)c1c[nH]c2ccccc12)c1ccccc1 (configuration not stated) do in these assays?
AmpC inh detg: inconclusive; AmpC inh no detg: -29.3%[11.4 µM]; AMA1 RON2 block: inconclusive; MARV entry inh: 7.94µM*; Lassa entry inh: inconclusive

Results for COc1cccc(-c2nc(SCC(=O)Nc3ccc4c(c3)OCCO4)c(-c3ccccc3)[nH]2)c1 ?
AmpC inh detg: 8.3%; MARV entry inh: inconclusive; Lassa entry inh: inconclusive

How did COc1ccccc1NC(=O)COc1ccc(Br)cc1CNC1CCCC1 do in these assays?
AmpC inh detg: 1.7%; AmpC inh no detg: -11.8%; AMA1 RON2 block: 2.1%; MARV entry inh: 5.62µM*

How did C=COC[C@H]1CN2[C@@H](CC[C@@H](C)[C@@H]2c2ccc(Br)cc2)C(=O)O1 do in these assays?
MARV entry inh: -0.9%[14.2 µM]

Results for Cc1ccc(N(Cc2ccccc2)C(=O)c2cc(S(=O)(=O)N3CCOCC3)ccc2Cl)cc1 ?
AmpC inh detg: inconclusive; AmpC inh no detg: 26.8%; AMA1 RON2 block: -14.0%; MARV entry inh: inconclusive; Lassa entry inh: inconclusive

Results for Cc1onc(-c2ccccc2)c1C(=O)N/N=C/c1c[nH]c2ccccc12 ?
AmpC inh detg: -1.1%; AmpC inh no detg: -42.9%; AMA1 RON2 block: 21.4%; MARV entry inh: 2.6%[46.1 µM]; Lassa entry inh: 10µM*

How did O=C(Nc1nonc1NC(=O)c1cccs1)c1cccs1 do in these assays?
AmpC inh detg: 1.2%; AmpC inh no detg: -36.9%; AMA1 RON2 block: -8.1%; MARV entry inh: inconclusive; Lassa entry inh: 8.91µM*

Results for COc1ccc(C(=O)Nc2ccc(NC(=O)c3ccccn3)cn2)cc1 ?
AmpC inh detg: -8.6%; AmpC inh no detg: -9.0%; AMA1 RON2 block: 3.7%; MARV entry inh: -1.8%[46.1 µM]; Lassa entry inh: inconclusive

What do the screens show for `C[C@@H]1C[C@H](Nc2ccccc2)c2ccccc2N1C(=O)c1cccnc1`?
AmpC inh detg: 0.6%; AmpC inh no detg: 20.4%; AMA1 RON2 block: -22.5%; MARV entry inh: 10µM*; Lassa entry inh: inconclusive

How did COc1ccc(NC(=O)c2cc(-c3ccccn3)nc3ccccc23)cc1S(=O)(=O)N(C)C do in these assays?
AmpC inh detg: -5.1%; AmpC inh no detg: 91.8%; AMA1 RON2 block: -7.0%[11.6 µM]; MARV entry inh: 15.8µM*; Lassa entry inh: inconclusive

How did O=C(OCC(=O)N1CCN(C(=O)c2ccco2)CC1)c1cc(-c2ccco2)nc2ccccc12 do in these assays?
AmpC inh detg: inconclusive; AmpC inh no detg: 19.8%; AMA1 RON2 block: 21.2µM*; MARV entry inh: inconclusive; Lassa entry inh: 5.2%

Results for CS(=O)(=O)c1ccc(Cl)c(NC(=O)CCl)c1 ?
AmpC inh detg: 3.3%; AmpC inh no detg: -14.0%; AMA1 RON2 block: -17.1%; MARV entry inh: inconclusive; Lassa entry inh: 17.8µM*

Results for CC1(C(=O)O)C2CCC(O2)C1(C)C(=O)O (configuration not stated) ?
MARV entry inh: 4.11µM*; Lassa entry inh: 3.26µM*
